The campaign covered roughly 5,500 compounds. About 2,000 (36%) were called active. Another 18% or so got no clear call; they are omitted. No stated cut-off is given here; in the data, active means normalized growth mostly below about 0.91 (no sharp cut-off); inconclusive means no clear call, values can overlap the other calls; inactive means mostly above about 0.92. The list shows a part of the results.
Assay: chemical genetic growth profiling, strain panel (AID 1159580);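 further: tested at 20 µM; growth read once vehicle control cultures reached saturation at 30 °C; 1 = growth at the plate median or of vehicle wells; lower values mean less growth of the strain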
Conditions: growth OD

Measured: normalized growth

CC(=O)[C@H]1CCC2C3CCC4=CC(=O)CC[C@]4(C)C3CC[C@@]21C (some centres not stated)
active: S. cerevisiae deletion strains, locus YKL085W, strain MDH1 (second series), active compounds read low 0.929 | S. cerevisiae deletion strains, locus YKL085W, strain MDH1, active compounds read low 0.929 | S. cerevisiae deletion strains, locus YKR001C, strain vps1, active compounds read low 0.704 | S. cerevisiae deletion strains, locus YLR039C, strain RIC1, active compounds read low 0.447 | S. cerevisiae deletion strains, locus YLR262C, strain YPT6 (second series), active compounds read low 0.475 | S. cerevisiae deletion strains, locus YLR262C, strain YPT6, active compounds read low 0.494 | S. cerevisiae deletion strains, locus YLR268W, strain sec22, active compounds read low 0.718 | S. cerevisiae deletion strains, locus YLR320W, strain mms22, active compounds read low 0.615 | S. cerevisiae deletion strains, locus YLR371W, strain rom2, active compounds read low 0.904 | S. cerevisiae deletion strains, locus YLR418C, strain cdc73, active compounds read low 0.441 | S. cerevisiae deletion strains, locus YML032C, strain rad52, active compounds read low 0.76 | S. cerevisiae deletion strains, locus YMR078C, strain ctf18, active compounds read low 0.724 | S. cerevisiae deletion strains, locus YMR205C, strain PFK2, active compounds read low 0.813 | S. cerevisiae deletion strains, locus YMR223W, strain ubp8, active compounds read low 0.782 | S. cerevisiae deletion strains, locus YNL071W, strain lat1, active compounds read low 0.632 | S. cerevisiae deletion strains, locus YNL271C, strain bni1, active compounds read low 0.889 | S. cerevisiae deletion strains, locus YNL298W, strain CLA4, active compounds read low 0.865 | S. cerevisiae deletion strains, locus YNL307C, strain MCK1, active compounds read low 0.185 | S. cerevisiae deletion strains, locus YNR052C, strain pop2, active compounds read low 0.733 | S. cerevisiae deletion strains, locus YOL147C, strain pex11, active compounds read low 0.527 | S. cerevisiae deletion strains, locus YOR144C, strain elg1, active compounds read low 0.852 | S. cerevisiae deletion strains, locus YOR184W, strain ser1, active compounds read low 0.284 | S. cerevisiae deletion strains, locus YOR270C, strain vph1, active compounds read low 0.704 | S. cerevisiae deletion strains, locus YOR316C, strain cot1, active compounds read low 0.884 | S. cerevisiae deletion strains, locus YPL051W, strain arl3, active compounds read low 0.903 | S. cerevisiae deletion strains, locus YPL078C, strain atp4, active compounds read low 0.874 | S. cerevisiae deletion strains, locus YPR119W, strain clb2, active compounds read low 0.919 | S. cerevisiae deletion strains, locus YPR163C, strain tif3, active compounds read low 0.527 | S. cerevisiae deletion strains, strain wtn01, active compounds read low 0.789
inactive: S. cerevisiae deletion strains, locus YJR075W, strain HOC1, active compounds read low 0.949 | S. cerevisiae deletion strains, locus YKL009W, strain mrt4, active compounds read low 0.914 | S. cerevisiae deletion strains, locus YKL068W, active compounds read low 0.947 | S. cerevisiae deletion strains, locus YKL160W, strain elf1, active compounds read low 0.913 | S. cerevisiae deletion strains, locus YKL190W, strain CNB1, active compounds read low 0.978 | S. cerevisiae deletion strains, locus YKR026C, strain gcn3, active compounds read low 0.981 | S. cerevisiae deletion strains, locus YKR091W, strain srl3, active compounds read low 0.977 | S. cerevisiae deletion strains, locus YLL001W, strain dnm1, active compounds read low 0.989 | S. cerevisiae deletion strains, locus YLL026W, active compounds read low 0.978 | S. cerevisiae deletion strains, locus YLL041C, strain sdh2, active compounds read low 0.977 | S. cerevisiae deletion strains, locus YLR027C, strain aat2, active compounds read low 0.95 | S. cerevisiae deletion strains, locus YLR058C, strain SHM2, active compounds read low 0.974 | S. cerevisiae deletion strains, locus YLR102C, strain apc9, active compounds read low 0.942 | S. cerevisiae deletion strains, locus YLR113W, strain HOG1, active compounds read low 0.958 | S. cerevisiae deletion strains, locus YLR221C, strain rsa3, active compounds read low 0.955 | S. cerevisiae deletion strains, locus YLR258W, strain gsy2, active compounds read low 0.962 | S. cerevisiae deletion strains, locus YLR330W, strain CHS5, active compounds read low 0.978 | S. cerevisiae deletion strains, locus YLR342W, strain FKS1 (second series), active compounds read low 0.814 | S. cerevisiae deletion strains, locus YLR342W, strain FKS1, active compounds read low 0.94 | S. cerevisiae deletion strains, locus YLR357W, strain rsc2, active compounds read low 1.05 | S. cerevisiae deletion strains, locus YLR370C, strain arc18, active compounds read low 0.957 | S. cerevisiae deletion strains, locus YLR384C, strain iki3, active compounds read low 0.968 | S. cerevisiae deletion strains, locus YML016C, strain PPZ1, active compounds read low 0.963 | S. cerevisiae deletion strains, locus YML120C, strain ndi1, active compounds read low 0.966 | S. cerevisiae deletion strains, locus YML124C, strain tub3, active compounds read low 0.942 | S. cerevisiae deletion strains, locus YMR058W, strain fet3, active compounds read low 0.923 | S. cerevisiae deletion strains, locus YMR125W, strain sto1, active compounds read low 0.942 | S. cerevisiae deletion strains, locus YMR129W, active compounds read low 0.976 | S. cerevisiae deletion strains, locus YMR231W, strain pep5, active compounds read low 0.96 | S. cerevisiae deletion strains, locus YMR263W, strain SAP30, active compounds read low 0.973 | S. cerevisiae deletion strains, locus YMR307W, strain GAS1, active compounds read low 0.78 | S. cerevisiae deletion strains, locus YNL067W, strain RPL9B, active compounds read low 0.952 | S. cerevisiae deletion strains, locus YNL128W, strain TEP1, active compounds read low 0.99 | S. cerevisiae deletion strains, locus YNL153C, strain GIM3, active compounds read low 0.967 | S. cerevisiae deletion strains, locus YNL183C, strain NPR1, active compounds read low 0.933 | S. cerevisiae deletion strains, locus YNL209W, strain ssb2, active compounds read low 0.991 | S. cerevisiae deletion strains, locus YNL233W, strain BNI4, active compounds read low 0.947 | S. cerevisiae deletion strains, locus YNL248C, strain rpa49, active compounds read low 0.94 | S. cerevisiae deletion strains, locus YNL250W, strain rad50, active compounds read low 0.917 | S. cerevisiae deletion strains, locus YNL322C, strain KRE1 (second series), active compounds read low 1 | S. cerevisiae deletion strains, locus YNL322C, strain KRE1, active compounds read low 0.989 | S. cerevisiae deletion strains, locus YNR049C, strain mso1, active compounds read low 0.975 | S. cerevisiae deletion strains, locus YOL006C, strain TOP1, active compounds read low 0.652 | S. cerevisiae deletion strains, locus YOL012C, strain htz1 0.798 | S. cerevisiae deletion strains, locus YOR001W, strain rrp6, active compounds read low 0.934 | S. cerevisiae deletion strains, locus YOR061W, strain CKA2, active compounds read low 0.964 | S. cerevisiae deletion strains, locus YOR069W, strain VPS5, active compounds read low 0.978 | S. cerevisiae deletion strains, locus YOR070C, strain gyp1, active compounds read low 0.955 | S. cerevisiae deletion strains, locus YOR080W, strain dia2, active compounds read low 0.993 | S. cerevisiae deletion strains, locus YOR083W, strain WHI5, active compounds read low 0.941 | S. cerevisiae deletion strains, locus YOR106W, strain vam3, active compounds read low 0.95 | S. cerevisiae deletion strains, locus YOR136W, strain idh2, active compounds read low 0.943 | S. cerevisiae deletion strains, locus YOR231W, strain MKK1, active compounds read low 0.937 | S. cerevisiae deletion strains, locus YOR265W, strain rbl2, active compounds read low 0.967 | S. cerevisiae deletion strains, locus YOR290C, strain snf2, active compounds read low 0.926 | S. cerevisiae deletion strains, locus YPL055C, strain LGE1, active compounds read low 0.929 | S. cerevisiae deletion strains, locus YPL106C, strain sse1, active compounds read low 1.05 | S. cerevisiae deletion strains, locus YPL240C, strain hsp82, active compounds read low 0.964 | S. cerevisiae deletion strains, locus YPL241C, strain CIN2, active compounds read low 0.977 | S. cerevisiae deletion strains, locus YPL256C, strain CLN2, active compounds read low 0.981 | S. cerevisiae deletion strains, locus YPR141C, strain kar3, active compounds read low 0.937 | S. cerevisiae deletion strains, locus YPR167C, strain met16, active compounds read low 0.945 | S. cerevisiae strains, strain wild type, active compounds read low 0.974

Reference: PubChem BioAssay AID1159580 (chemical genetic matrix, 2015)
